PubChem BioAssay AID485344 (National Center for Advancing Translational Sciences (NCATS), 2010)
The campaign covered roughly 340,000 compounds. About 6,900 (2%) were called active. No stated cut-off is given here; in the data, active means inhibition above about 30%; inactive means below that, where a call was filed. The sample as a whole holds a higher share of actives than the screen did.

target: D(2) dopamine receptor (Homo sapiens) (UniProt P14416); assay: HTS Assay for Allosteric Antagonists of the Human D2 Dopamine Receptor: Primary Screen for Antagonists; conditions: HEK293 TREx D2 cells, calcium flux, dopamine EC80; at 10 µM; active compounds read high; further: 0% is about no effect
Sequence (P14416 whole entry, looked up): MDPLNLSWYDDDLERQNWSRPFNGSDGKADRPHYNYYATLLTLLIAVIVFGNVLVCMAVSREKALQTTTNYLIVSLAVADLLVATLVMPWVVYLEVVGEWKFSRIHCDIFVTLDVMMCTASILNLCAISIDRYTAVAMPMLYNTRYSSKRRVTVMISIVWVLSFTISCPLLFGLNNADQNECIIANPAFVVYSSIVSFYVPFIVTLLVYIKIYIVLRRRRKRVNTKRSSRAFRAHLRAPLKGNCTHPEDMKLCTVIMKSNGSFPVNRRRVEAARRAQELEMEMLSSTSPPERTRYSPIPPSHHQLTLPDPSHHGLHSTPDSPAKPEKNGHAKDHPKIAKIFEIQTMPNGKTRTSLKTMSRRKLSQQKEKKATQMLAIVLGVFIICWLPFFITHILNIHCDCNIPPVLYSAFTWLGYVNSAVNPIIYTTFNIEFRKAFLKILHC
How it was run: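 In this primary screen, negative modulation is detected by tracking calcium flux after an EC80 dopamine challenge in inducible HEK293 T-REx D2 cells preexposed to test compound for 180 s.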

inhibition, inactive:
CCOC(=O)CN(Cc1ccc(OC)c(OC)c1)S(=O)(=O)c1ccc(OC)cc1 -14%, CC(C)(C)C(=O)COC(=O)c1cc(S(=O)(=O)N2CCCCC2)ccc1N1CCOCC1 1.2%, CC1CCN(c2ccc([N+](=O)[O-])c(SCCO)c2)CC1 -11.8%, CN(C(=O)Cn1nnc(-c2ccc(F)cc2)n1)C1CCS(=O)(=O)C1 (stereo not drawn) 9.49%, O=C(CNS(=O)(=O)c1ccc2c(c1)OCCCO2)N1CCN(c2ccc(F)cc2)CC1 -12.5%, CCC(C)NC(=O)c1ccc(NC(=O)CC2SC(N3CCCCC3)=NC2=O)cc1 (stereo not drawn) -4.54%, CCOC(=O)N1CCN(C(=O)c2ccccc2N(Cc2ccccc2)S(=O)(=O)c2ccc(OC)cc2)CC1 -13.3%, O=C(O)C(c1ccccc1)C1(O)CCCCC1 (stereo not drawn) 2.2%, CCOc1ccc(S(=O)(=O)N2CCC(c3ccccc3)CC2)cc1C(=O)O -17.4%, COc1ccc(-c2nc(N)ncc2-c2ccc(Cl)cc2)c(O)c1 -27.1%, CN(C(=O)CSc1nnc(-c2ccc3c(c2)OCO3)o1)C1CCS(=O)(=O)C1 (stereo not drawn) 8.68%, CS(=O)(=O)c1ccc(Cl)c(NC(=O)COC(=O)c2ncc(Cl)c(Cl)c2Cl)c1 -16.5%, Cc1cc(C(=O)N/N=C\C(Br)=C\c2ccccc2)c(C)o1 1.9%, CC(=O)c1ccc(N2CCN(C(=O)c3ccc(Cl)c(S(=O)(=O)NC4CC4)c3)CC2)c(F)c1 8.05%, CSc1nc(-c2ccco2)nn1C(=O)CCc1ccccc1 10.1%, Cc1nnc(SCC(=O)N/N=C/c2cn(-c3ccccc3)nc2-c2ccc(F)cc2)n1-c1ccccc1 -8.35%, CN(C)CCNC(=O)Cc1ccc([N+](=O)[O-])cc1 -7.39%, Cc1ccc(C(=O)OCC(=O)Nc2ccc(Cl)cn2)cc1S(=O)(=O)N1CCOCC1 -15.2%, CCOc1ccc(S(=O)(=O)N2CCC(C(=O)OCc3ccc(OC)cc3)CC2)cc1 5.17%, CC(=O)Nc1ccc(S(=O)(=O)NC(C)C(=O)OCCOc2ccc(F)cc2)cc1 (stereo not drawn) 8.18%, O=C1c2ccccc2S(=O)(=O)N1CC(O)Cn1c2ccccc2c2ccccc21 (stereo not drawn) 26.9%, OCC1(CCOc2ccccc2)CCN(Cc2cn[nH]c2-c2ccccc2)CC1 -12.6%, COc1cccc(N2CC(NS(=O)(=O)c3ccc(Cl)cc3)CC2=O)c1 (stereo not drawn) 12%, CCN(CC)CCNC(=O)CCCCCn1c(=O)[nH]c2cc(C(=O)OC)ccc2c1=O -2.71%, O=C(OCC(=O)N1CCCC1)c1ccc(Cl)nc1 -5.57%, Cc1ccc(/C=C/C(=O)OCC(=O)Nc2cccnc2Cl)cc1 13%, CC(=O)c1cccc(CN2CCC(CO)(Cc3ccccc3)CC2)c1 3.1%, CCc1ccc(CN(C)C(C)C(=O)Nc2ccc(S(=O)(=O)N3CCCC3)cc2)cc1 (stereo not drawn) 12.7%, Cc1c(NC(=O)CN2C(=O)C(=O)N(Cc3ccccc3)C2=O)c(=O)n(-c2ccccc2)n1C -13.5%, Cc1cc(=O)oc2c3c(cc(OCC(=O)N[C@H](C(=O)O)c4ccccc4)c12)OC(C)(C)CC3 3.15%, Cc1ccc(CN2CCCOCCS2(=O)=O)cc1 -5.42%, CC(=O)c1cccc(NC(=O)CN2C(=O)c3cccnc3Oc3ccc(Cl)cc32)c1 8.77%, COC(=O)CCNc1ccc2c(c1)OCCO2 0.987%, O=C(OCc1nnc(-c2ccccc2)o1)c1cc(=O)[nH]c2ccccc12 6.34%, Cc1cccc(C(=O)NCC(=O)OCC(=O)N(C)CC(=O)Nc2ccccc2Cl)c1 -38.4%, O=C(NNC(=O)C1CCC1)c1ccccc1 -2.25%, CSc1ccccc1C(=O)OCC(=O)N1CCN(C(C)=O)CC1 0.24%, CCc1nnc(NC(=O)c2ccc(S(=O)(=O)NC3CCCCC3)cc2)s1 -18.8%, CCOC(=O)CSc1nnc(-c2ccco2)n1C 25.3%, Cc1ccnc(NC(=O)C(C)N2C(=O)c3ccccc3C2=O)c1 (stereo not drawn) -8.26%, Cc1ccc(NC(=O)CC2S/C(=N/N=C3\CCCc4ccccc43)NC2=O)cc1 (stereo not drawn) -3.76%, Cc1ccccc1Nc1nc(N)nc(COC(=O)CCC(=O)c2ccc(F)cc2)n1 2.44%, COc1cccc(N2CC(C(=O)Nc3c(C)cccc3C)CC2=O)c1 (stereo not drawn) -21.9%, CCOC(=O)c1ccccc1NC(=O)COC(=O)C(Cc1c[nH]c2ccccc12)NC(C)=O (stereo not drawn) -6.93%, Cc1cccc(OCC(O)CN2CCN(CCN3C(=O)c4cccc5cccc(c45)C3=O)CC2)c1C (stereo not drawn) -17.4%, Cc1ccc(Nc2nnc(SC(C)C(=O)NC3CC3)s2)cc1 (stereo not drawn) -31.5%, O=C(c1cn(-c2ccccc2)nc1-c1cccnc1)N1CCN(S(=O)(=O)c2ccccc2F)CC1 17.6%, O=C(COC(=O)CNC(=O)C1CCCCC1)Nc1cccc(F)c1 -2.8%, COc1ccc(C(=O)OCC(=O)c2cc(C)n(CC3CCCO3)c2C)cc1[N+](=O)[O-] (stereo not drawn) -5.34%, COc1cc(C(c2c(NC(=O)c3ccco3)sc(C)c2C)N2CCOCC2)cc(OC)c1OC (stereo not drawn) -0.625%, O=C(CCCCn1c(=O)[nH]c2ccccc2c1=O)NCc1ccc2c(c1)OCO2 -1.23%, O=C(Nc1ccccn1)C1CCN(S(=O)(=O)c2ccccc2)CC1 5.14%, O=S(=O)(NCCc1ccccn1)c1cc(Cl)cc(Cl)c1O 0.268%, O=C(CO/N=C/c1ccc(OC(F)F)cc1)NCc1ccc(F)cc1 4.16%, O=C(CN1CCN(c2ccc(Cl)cc2)CC1)c1ccccc1 22.1%, Cc1cccc(OCC(=O)Nc2ccc(C(=O)O)cc2NC(=O)COc2cccc(C)c2)c1 -10.4%, Cc1ccc(NC(=S)N(CCCN2CCCC2)Cc2cccn2Cc2ccc(Cl)cc2)cc1 3.46%, COc1ccc(S(=O)(=O)N2CCOCC2)cc1NC(=O)Cc1coc2cc(C)ccc12 -8.41%, O=C(OCc1cc(=O)n2ccsc2n1)C1(c2ccc(Cl)cc2)CC1 29.3%, CC1(NC(=O)CCS(=O)(=O)c2ccc(Cl)cc2)CCS(=O)(=O)C1 (stereo not drawn) 9.74%, Cc1nn(-c2ccccc2)c(Cl)c1C(=O)Nc1ccccc1 -28.3%, Cc1ccn2cc(C(=O)NC3CCN(Cc4ccccc4)CC3)nc2c1 15.3%, CN(Cc1ccccc1)c1nc2c(c(=O)[nH]c(=O)n2C)n1CCSc1nc2ccccc2[nH]1 29.2%, CN(C(=O)CSc1nnc(C2CC2)n1C)C1CCCc2ccccc21 (stereo not drawn) -0.606%, CC(C#N)(NC(=O)CN1CCN(S(=O)(=O)c2cc(C(F)(F)F)ccc2Cl)CC1)C1CC1 (stereo not drawn) 12.9%, CN1CCN(c2ccc(NC(=O)c3ccc4c(c3)OCCO4)cc2Cl)CC1 -3.57%, COc1ccc(/C=C(\NC(=O)c2ccc(OC)c(OC)c2)C(=O)NCCc2c[nH]c3ccccc23)cc1 -6.61%, Cc1ccc(OCCCC(=O)Nc2ccc3c(c2)OCCO3)cc1 -2.09%, CNC(=O)C(NC(=O)c1ccccc1)=C(C)C -6.51%, COc1cc2[nH]c(=O)n(CCC(=O)NC3CCN(Cc4ccccc4)CC3)c(=O)c2cc1OC -8.24%, O=C(CN1CCN(c2ccccc2O)CC1)NC(=O)NCc1ccccc1 -6.15%, O=C(CCC1CCCN(C(=O)Cc2ccc(F)cc2)C1)N1CCN(c2ccccn2)CC1 (stereo not drawn) -9.86%, N#Cc1cccc(NC(=O)COC(=O)c2ccccc2C(=O)c2ccc(Cl)c([N+](=O)[O-])c2)c1 7.92%, CC1(C)CC(=O)C=C(c2cccc3c2Oc2ccccc2S3)C1 2.71%

inhibition, active:
O=C(NCc1ccccc1CN1CCCC1)c1cccc(S(=O)(=O)Nc2ccc(F)cc2)c1 61.7%, OCCC1CN(Cc2cccc(OC3CCCC3)c2)CCN1Cc1ccsc1 (stereo not drawn) 65.5%, OCC1(CCc2ccccc2)CCN(Cc2ccc3nsnc3c2)CC1 36.1%, O=C(COc1ccc([N+](=O)[O-])cc1)Nc1cccc(C(=O)Nc2ccccc2C(=O)O)c1 52%, CCc1ccc(CCC(=O)Nc2ccc(S(N)(=O)=O)cc2)o1 43.5%, O=C(CN1CCN(c2cccc(Cl)c2)CC1)Nc1ccc(S(=O)(=O)N2CCOCC2)cc1 30.5%, CC(C)n1ncc2c(C(=O)NCc3ccccc3CN(C)C)cc(C3CC3)nc21 79.9%, CCOC(=O)c1c(C)[nH]c(C2=NNC(=NC(C)COC)SC2)c1C (stereo not drawn) 36%, CCOC(=O)c1c(C)[nH]c(C)c1C(=O)CSc1nc(N)cc(N)n1 49.1%, CC(C)CCN1CCN(Cc2cn[nH]c2C2CCCCC2)CC1CCO (stereo not drawn) 56.2%, O=C(CCCCCn1c(=O)[nH]c2ccccc2c1=O)NCCc1c[nH]c2ccccc12 39.1%, N#Cc1ccc(C(c2ccc(C#N)cc2)n2cncn2)cc1 48.6%, Cc1cccc(N2CCN(Cc3c(C)n(C)n(-c4ccccc4)c3=O)CC2)c1C 41.2%, CCN1CCN(c2nc(Nc3cccc(F)c3)nc(N)c2[N+](=O)[O-])CC1 73.4%, O=C(Cc1csc(Nc2nc(=S)[nH]c3ccccc23)n1)NCCCN1CCN(c2cccc(Cl)c2)CC1 69.4%, NC(=O)NC(CC(=O)NNC(=O)c1ccccn1)c1ccc(Cl)cc1 (stereo not drawn) 35.3%, O=C(CCc1nnc(CCCCc2ccccc2)o1)NC(c1cccnc1)C(F)(F)F (stereo not drawn) 32.7%, Cc1ccccc1C(=O)NC(=S)NC1CC1 31.1%, Cc1cc(OCCN2CCCC2)cc(C(C)C)c1 46.1%
